Only some compounds are listed: those with a hit (about 2.3% of all), similar ones and a draw of the others.
CHRM1 agonist – human M1 muscarinic receptor agonism | CHO-K1 hM1, Fluo-8 calcium fluorescence, agonist mode; 0% DMSO, 100% acetylcholine EC100 | activation, % at 3 µM | P11229 | 0.33% of 360,000 active | AID 588814;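 active = activation above the run's mean compound activation plus 3 SD, cut at about 16% in these data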;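 note: peak over basal fluorescence ratio within a 140 s kinetic read after compound addition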
Target sequence (P11229 whole entry, looked up): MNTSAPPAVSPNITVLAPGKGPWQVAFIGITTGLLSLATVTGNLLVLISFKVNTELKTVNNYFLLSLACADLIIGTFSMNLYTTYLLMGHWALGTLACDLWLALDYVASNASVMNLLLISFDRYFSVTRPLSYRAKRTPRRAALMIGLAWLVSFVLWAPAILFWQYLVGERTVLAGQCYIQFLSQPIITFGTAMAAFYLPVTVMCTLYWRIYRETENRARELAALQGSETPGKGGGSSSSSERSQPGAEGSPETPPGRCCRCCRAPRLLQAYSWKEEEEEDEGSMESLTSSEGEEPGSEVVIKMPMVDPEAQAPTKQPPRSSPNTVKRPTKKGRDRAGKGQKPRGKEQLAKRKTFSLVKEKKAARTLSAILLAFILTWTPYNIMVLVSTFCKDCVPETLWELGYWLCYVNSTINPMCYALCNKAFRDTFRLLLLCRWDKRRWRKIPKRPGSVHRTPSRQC
CHRM1 PAM – positive allosteric modulators of human M1 muscarinic receptor; 0.088% of 360,000 active; activation, % at 3 µM; CHO-K1 hM1, Fluo-8 calcium fluorescence, ACh EC20; 0% = ACh EC20, 100% = maximal ACh; AID 588819; P11229; in the data active = activation above about 19%, passing the limit was not always enough
CHO-K1 Ca PAM – M1 PAM counterscreen hit in parental CHO-K1 cells; ATP EC20, Fluo-8 calcium fluorescence; 0% at ATP EC20, 100% at ATP max; activation, % at 3 µM; 0.02% of 360,000 active;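 active = activation above the run cutoff, the mean activation of all test compounds plus 3 SD, cut at about 40% in these data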;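 note: peak over basal fluorescence ratio in a 140 s read after ATP addition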
CHRM1 antagonist – human CHRM1 antagonism. P11229. CHO-K1 hM1, Fluo-8 calcium fluorescence, ACh EC80 antagonist. inhibition, % at 3 µM. 1.3% of 360,000 active;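 active = percent inhibition above its own plate's cutoff, namely the mean of that plate's compound wells plus 3 SD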;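 note: peak over basal fluorescence ratio during 140 s after agonist addition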
CHO-K1 Ca antag – nonselective inhibitor or artifact in parental CHO-K1 cells; ATP-induced calcium, Fluo-8 fluorescence; inhibition, % at 3 µM; 0.6% of 360,000 active; AID 602250;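 active = inhibition above a per-plate cutoff, the plate's mean sample inhibition plus 3 SD, cut at about 24% in these data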
M1 ag parental – nonselective activator or artifact in parental CHO-K1 cells | Fluo-8 calcium fluorescence; scaled to maximal ATP response, vehicle zero | activation, % at 3 µM | 0.48% of 360,000 active; in the data active = activation above about 15%;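 note: untransfected CHO-K1 host cells lacking M1 receptor as counterscreen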
Hits are given with their value; 0 = inactive.

SMILES	CHRM1 agonist	CHRM1 PAM	CHO-K1 Ca PAM	CHRM1 antagonist	CHO-K1 Ca antag	M1 ag parental
CC(=O)Nc1c(O)nc(SCC(=O)N2CCCCC2)[nH]c1=O	0	26.4	0	0	0	0
CC(C)(C)NC(=O)CN(C(=O)c1snc(C(=O)NC2CCCCC2)c1N)c1ccccc1F	0	0	0	0	0	0
CN(C(=O)COC(=O)CN1C(=O)c2cccc([N+](=O)[O-])c2C1=O)c1ccccc1	0	28.1	0	0	0	0
O=C(Cn1cccc1C(=O)c1ccccc1)NCc1ccc2c(c1)OCO2	0	0	0	0	53.3	0
CC(NC(=O)c1ccc(NC2=NC3CS(=O)(=O)CC3S2)cc1)c1ccccc1 (centres undefined)	0	0	0	0	0	0
CC(C)(C)OC(=O)C(C)(C)O/N=C(\C(=O)O)c1csc(N)n1	0	0	0	0	0	0
Cc1cc(/C=C(\C#N)C(N)=O)c(C)n1-c1ccc(N2CCOCC2)c([N+](=O)[O-])c1	34	0	0	0	0	0
OCCCNCc1ccc(N(c2ccccc2)c2ccccc2)cc1	0	0	0	70.5	0	0
O=C(Nn1nnnc1Nc1ccccc1)C12CC3CC(CC(C3)C1)C2	0	0	0	0	0	0
CC(=O)NC1C(=O)N=C(SC(C)C(=O)Nc2cccc(Cl)c2)NC1=O (centres undefined)	0	0	0	0	0	15
CCn1cc(S(=O)(=O)CC(=O)Nc2ccc(C)cc2)c2ccccc21	0	0	0	0	26.7	0
O=C(O)c1ccccc1C(=O)c1ccc(F)c(F)c1	0	0	0	0	0	0
COc1ccc(N2N=NN(C(C)C)C2=C(Cl)c2nnnn2-c2ccc(OC)cc2)cc1	0	0	0	0	0	0
COCc1c(C(=O)OCC(=O)N2c3ccccc3CC2C)oc2ccccc12 (centres undefined)	0	0	0	0	24.4	0
COC(=O)C1(C)COP(=O)(NC23CC4CC(CC(C4)C2)C3)OC1 (centres undefined)	0	0	0	0	0	0
COc1cccc(C(=O)/C=C2\Sc3ccccc3N2C)c1	0	0	0	0	24.0	0
CCN(C[C@H]1N[C@@](Cc2ccccc2)(C(=O)OC)[C@H]2C(=O)N(C)C(=O)[C@@H]12)C(=O)c1ccccc1	0	0	0	0	0	0
N#CC1=C(N)OC2=C(C(=O)CC(c3ccccc3)C2)C1c1ccc2c(c1)OCO2 (centres undefined)	0	0	0	62	0	0
COc1cc(/C=N/NC(=O)c2ccccn2)ccc1OC(=O)c1ccccc1Br	0	0	0	0	27	0
CC(C)OC(=O)CSc1nnc(CNc2ccc(Cl)cc2)n1Cc1ccccc1	0	0	0	0	36.4	0
Cc1ccccc1NC(=O)CCC(=O)N/N=C/c1ccncc1	0	0	0	0	0	0
O=[N+]([O-])c1ccc(N=Nc2c(Cl)cc(O)cc2Cl)cc1	0	0	0	32	40	17
C/C(=N\NC(=O)Cc1ccc(Cl)cc1)c1cccc(NC(=O)c2cccnc2)c1	0	0	0	0	0	0
CCN(C[C@H]1N[C@@](Cc2ccccc2)(C(=O)OC)[C@H]2C(=O)N(Cc3ccccc3)C(=O)[C@@H]12)C(=O)Nc1ccc(C(F)(F)F)cc1	0	0	0	0	31.2	0
CCOc1ccc(-c2nc(CN3CCCCC3CCn3cccn3)c(C)o2)cc1 (centres undefined)	0	0	0	0	0	0
SMILES	CHRM1 agonist	CHRM1 PAM	CHO-K1 Ca PAM	CHRM1 antagonist	CHO-K1 Ca antag	M1 ag parental
CN1CCN(CC(O)(c2ccc(Cl)cc2)c2ccc(Cl)cc2)CC1	0	0	0	72.1	0	0
COc1ccc(OC)c(C2C(C#N)=C(N)Oc3c2c(C)nn3-c2ccc(C)cc2)c1 (centres undefined)	0	0	0	0	28	0
CCC1CCCCN1CCCNC(=O)c1ccc2c(c1)N(Cc1ccc(F)cc1)C(=O)c1ccccc1S2=O (centres undefined)	0	0	0	71	0	0
COc1ccccc1OCc1nnc(SCC(=O)Nc2nnc(C3CC3)s2)n1C	0	0	0	0	0	0
CN(CC(=O)Nc1ccc(F)cc1)C(=O)COc1ncnc2ccccc12	0	0	0	101	0	0
CNC(=O)c1cc2cc(OC)ccc2oc1=O	0	0	0	0	0	0
CN(C)/C=N/c1nc2nccc(-c3ccc(F)cc3)n2n1	0	0	0	0	0	0
O=C(Nc1ccc(Cl)cc1Cl)c1ccc2ncsc2c1	0	0	0	0	0	21
COC(=O)c1ccccc1NC(=O)CSc1nc2ccsc2c(=O)n1CCCCC(=O)O	0	0	0	0	0	0
COC(=O)c1c(N)nc(C)n1-c1ccc(OC)cc1	0	0	0	0	25.0	0
c1ccc(C2[C@H]3CN(Cc4cccnc4)[C@H](c4ccccc4)C34CC2(c2cccnc2)C4)cc1 (some centres undefined)	0	0	0	39.9	0	0
Cc1cc(C)cc(NC(=O)COC(=O)Cn2cnc3c2c(=O)n(C)c(=O)n3C)c1	0	0	0	0	0	0
CN1CCC(=NNc2ncnc3sc4c(c23)CCCC4)CC1	0	0	0	0	27	0
Cc1cc(/C=C2/NC(=O)NC2=O)c(C)n1-c1ccccn1	0	0	0	0	0	0
CC(C)C[C@H]1CN=C(N(C)C)N1CCc1cccc(F)c1	0	0	0	0	0	0
CCC(=O)Oc1ccc(NC(=O)c2ccco2)cc1	0	0	0	0	0	0
CCCCCCN[C@H]1CCC2C3CC=C4C[C@@H](O)CC[C@]4(C)C3CC[C@@]21C (some centres undefined)	0	0	0	89.6	0	0
COCCOC(=O)CSc1ncccc1-c1nc2cc(C)c(C)cc2[nH]1	0	0	0	0	0	0
CCN1CCN(C(=O)c2cc(-c3ccc(Cl)s3)nc3ccccc23)CC1	0	0	0	0	0	19

Assay outcomes (PubChem)
